# Screens (PubChem)
# Hits are enriched below; roughly 19% of the tested compounds scored in any of these assays.
# DT40 TDP1 no CPT = qHTS for Inhibitors of human tyrosyl-DNA phosphodiesterase 1 (TDP1): qHTS in cells in absence of CPT. DT40 Tdp1-/- hTDP1 cells, no CPT, ATP luminescence, 48 h. Potency, µM (top dose mostly 46.2 µM), for the others: at the highest dose activity change, negative = growth inhibition, actives largely listed as inhibitors. 15% of 420,000 active. AID 686978, 2013; note: potency is the fitted concentration of half-maximal effect; nearly all actives have a fitted effect of over 55% in size
#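 Compound effects on proliferation are scored in DT40 Tdp1-/-;hTDP1 cells in the absence of CPT. ATP levels (CellTiter-Glo luminescence) are recorded after a ≥48 hr, 37 °C incubation.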
# IL1B secr inh = inflammasome signaling inhibition, IL-1 beta readout; THP-1 LPS/ATP IL-1B secretion, AlphaLISA, 16 h; active compounds read low; activity change, % at 57.5 µM; 4.7% of 360,000 active; AID 743279; in the data active = activity change below about -50%; inconclusive = mostly about -30% to -49%
#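 Secreted IL-1B measured by AlphaLISA bead assay after 16 h compound exposure of THP-1 cells; compounds (final up to 57.5 uM) added 1 h before LPS (250 ng/mL) and ATP (1.25 mM) stimulation; lower signal means less secretion.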
# HT1080-NT tox = kills 2HG-producing HT-1080-NT fibrosarcoma cells. HT-1080-NT fibrosarcoma viability, CellTiter-Glo ATP luminescence, 48 h. Potency, µM (highest dose often 46.1 µM), without a hit: top-dose activity, negative = less viability, usual class: cytotoxic. 1.6% of 360,000 active;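 note: NT is the 2HG producing partner of a matched IDH1 knockdown line; potency is the fitted concentration of half-maximal effect; 0% = DMSO-treated cells and -100% = media-only wells without cells; nearly all actives have a fitted effect of over 55% in size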
#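 HT-1080-NT; 750 cells/well; 5% FBS RPMI; 48 h compound, 37 degrees C; CellTiter-Glo luminescence; curve fitting and curve-class assignment.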
# TDP1 cell CPT = DT40-hTDP1 cell growth loss with CPT; chicken DT40 Tdp1-/-;hTDP1 cells + 20 nM CPT, ATP luminescence, 48 h; Potency, µM (doses to about 46.2 µM), for the others: at the top dose activity change, negative = growth inhibition, actives largely listed as inhibitors; 12% of 420,000 active; AID 686979; note: potency is the fitted concentration of half-maximal effect; nearly all actives have a fitted effect of over 55% in size
#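 Chicken DT40 Tdp1-/- cells complemented with human TDP1, 400 cells/well, exposed to compounds plus 20 nM camptothecin for at least 48 h at 37 C; viability read as ATP content by CellTiter-Glo luminescence.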
# HT1080 IDH1KD tx = HT-1080 IDH1 knockdown cell toxicity (counter line); Potency, µM (top dose mostly 46.1 µM), for the others: at the top dose activity, negative = toxicity, hits mostly cytotoxic; AID 686971; HT-1080 IDH1 knockdown viability, ATP luminescence, 48 h; 2% of 360,000 active;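 note: potency is the fitted concentration of half-maximal effect; 0% = DMSO wells and -100% = cell-free medium wells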
#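 Cytotoxicity counter-line: IDH1KD HT-1080, 48 h, CellTiter-Glo. Curves classed by r2, magnitude and activity.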
# * = called active by the depositor; u = inconclusive; x = not tested or not shown; [ ] = another dose, or the depositor's remark. Unless noted, calls come from the whole dose curve; as a rule, active = well fitted curve in the direction sought with a large enough effect; inconclusive = small, poorly fitted or top-dose-only effect, or another doubt; inactive = no such curve, though single readings can be large; an effect the other way counts as inactive or inconclusive. Unless noted, % is set by controls: 0 for no effect and ±100 for the full control effect.
SMILES,DT40 TDP1 no CPT,IL1B secr inh,HT1080-NT tox,TDP1 cell CPT,HT1080 IDH1KD tx
COc1ccc(-c2csc(N3CCOCC3)n2)cc1OC,-4%,u,4%,3%,0%
CC(=O)c1ccc(NC(=S)Nc2ccc3cn[nH]c3c2)cc1,u,-73*,-2%,u,0%
Cc1cc(-c2nnc3n2N=C(c2ccccc2Br)CS3)n[nH]1,u,x,-14%,7%,-6%
CC(Cc1cccs1)NC(=S)Nc1ccc(Cl)cc1 (stereo unspecified),u,-96*,u,u,u
Cc1cc(C)c(C(=O)NCc2nc(-c3cccc(NC(=O)C4CCCN(C)C4)c3)oc2C)[nH]1 (stereo unspecified),u,x,x,-2%[9.04 µM],x
Cc1cccc(C)c1OCCNC(=O)c1ccc2ccccc2n1,16µM*,38,-2%,21µM*,-9%
O=C(NCCCCc1ccccc1)c1ccccc1Br,-28%,-26,19%,1%,9%
CCCCOc1ccc(C(=O)OC2CC(C)N(C)CC2C)cc1 (stereo unspecified),16µM*,-54*,u,u,u
O=C(NCC1CC1)c1ccc2nc(-c3ccoc3)c(-c3ccoc3)nc2c1,11µM*,x,x,u,x
CCCN(CC(=O)Nc1cc(C)on1)CC(=O)Nc1ccccc1C,-3%,11,9%,5%,2%
CCOC(=O)c1cc2c(=O)n3ccccc3nc2n(Cc2ccco2)c1=NC(=O)c1cccc(OC)c1,u,-55*,-15%,u,-18%
Cn1c(=O)c2c(nc(NN=C3CCCCC3)n2C)n(C)c1=O,u,15,-12%,u,0%
Cc1ccc(-c2noc(-c3ccc(N4CCCCC4C)c([N+](=O)[O-])c3)n2)cc1 (stereo unspecified),-11%,x,x,-15%,x
COc1cccc(N=Nc2c(N)[nH]n3c(=O)cc(-c4ccccc4)nc23)c1,7.3µM*,-2,u,9.2µM*,u
CCN(CC1CCCN(CCc2cccc(F)c2)C1)C(=O)c1cc2ccccc2o1 (stereo unspecified),18µM*,-88*,u,26µM*,u
CCOc1ccc(/C=N/Nc2cc(N3CCOCC3)ncn2)c(O)c1,5.8µM*,99,u,5.8µM*,2.3µM*
COC(=O)C1CCN(S(=O)(=O)c2cc3c4c(c2)CCN4C(=O)CC3)CC1,-7%,-5,0%,-8%,1%
Cc1ccccc1NC(=O)c1cccc(N2C(=O)C3C4CC(C(Br)C4Br)C3C2=O)c1 (stereo unspecified),1%,14,5%,-1%,14%
Cc1ccc(S(=O)(=O)N2CCN(C(=O)c3ccccc3Cc3ccccc3)CC2)c(C)c1,u,-72*,-25%,u,u
Cc1nc2sccn2c1CN1CCC2(CC1)CC2C(=O)Nc1ccc2c(c1)OCO2 (stereo unspecified),u,x,x,-2%[9.04 µM],x
OC(CN1C2=NCCCN2c2ccccc21)c1ccc(Cl)cc1 (stereo unspecified),18µM*,-8,u,u,u
O=c1cc(CO)oc(C(Nc2ccccn2)c2ccc(F)cc2)c1O (stereo unspecified),-5%,-20,0%,-21%,12%
COc1ccc(-c2nc3scc(CCNS(=O)(=O)c4ccc5c(c4)OCCO5)n3n2)cc1OC,21µM*,x,x,u,x
O=C(CSCc1ccc(Cl)cc1)Nc1ccc(O)cc1C(=O)O,-16%,3,14%,5%,-15%
CCCCCCn1cc(CN2CC(N3CCN(CCN(C)C)CC3)CS2(=O)=O)nn1 (stereo unspecified),-6%,6,5%,2%,11%
COc1cccc(/C=N/NC(=O)c2oc3nc(-c4ccccc4)cc(-c4ccco4)c3c2N)c1,13µM*,-58*,9%,-28%,3%
